Data as given in paper PMC7862700, “An all-to-all approach to the identification of sequence-specific readers for epigenetic DNA modifications on cytosine”.

Key:
Test in all cases: DAPPL (digital affinity profiling via proximity ligation, sequencing); 10 mM Tris-HCl pH 7.5, 50 mM NaCl, 1 mM DTT, 4% glycerol, room temperature, 30 min; GST-TFs on glutathione beads, 16-mer random dsDNA library, 0.1% formaldehyde crosslink after washing; high values mean tight binding
[1] = biological target: T1, FLI1 (Homo sapiens, UniProt Q01543 1-452); conditions: protein: recombinant; tags: N-terminal GST; dsDNA, one strand shown
T1 sequence: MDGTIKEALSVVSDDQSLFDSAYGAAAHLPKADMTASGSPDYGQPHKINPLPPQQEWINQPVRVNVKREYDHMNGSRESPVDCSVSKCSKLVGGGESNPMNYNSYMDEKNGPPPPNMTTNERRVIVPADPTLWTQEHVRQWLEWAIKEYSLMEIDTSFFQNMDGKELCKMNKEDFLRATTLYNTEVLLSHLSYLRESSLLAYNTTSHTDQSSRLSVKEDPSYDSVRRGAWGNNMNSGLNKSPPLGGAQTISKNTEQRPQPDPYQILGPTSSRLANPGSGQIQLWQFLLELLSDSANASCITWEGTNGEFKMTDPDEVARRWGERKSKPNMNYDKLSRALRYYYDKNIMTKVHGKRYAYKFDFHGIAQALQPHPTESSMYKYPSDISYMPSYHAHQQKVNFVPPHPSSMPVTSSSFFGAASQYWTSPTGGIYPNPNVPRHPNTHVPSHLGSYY
In short: (§1)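 Binding signal is defined as a hexamer's read frequency for one factor over its frequency for the tag-only sample. To obtain reads, GST-fused human transcription factors were expressed in yeast, captured on glutathione beads, barcoded with DNA and pooled with that sample. Pools met 200 nmole of a 16-mer random double-stranded DNA library in Tris/NaCl/DTT/glycerol buffer for 30 min at room temperature before washing, 0.1% formaldehyde crosslinking, proximity ligation (BsaI/T4 ligase, 1 h, 37 °C), PCR and Illumina NextSeq500 sequencing.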

[2] = biological target: T2, ELK1 (Homo sapiens, UniProt P19419 1-428); conditions: protein: recombinant; tags: N-terminal GST; dsDNA, one strand shown
T2 sequence: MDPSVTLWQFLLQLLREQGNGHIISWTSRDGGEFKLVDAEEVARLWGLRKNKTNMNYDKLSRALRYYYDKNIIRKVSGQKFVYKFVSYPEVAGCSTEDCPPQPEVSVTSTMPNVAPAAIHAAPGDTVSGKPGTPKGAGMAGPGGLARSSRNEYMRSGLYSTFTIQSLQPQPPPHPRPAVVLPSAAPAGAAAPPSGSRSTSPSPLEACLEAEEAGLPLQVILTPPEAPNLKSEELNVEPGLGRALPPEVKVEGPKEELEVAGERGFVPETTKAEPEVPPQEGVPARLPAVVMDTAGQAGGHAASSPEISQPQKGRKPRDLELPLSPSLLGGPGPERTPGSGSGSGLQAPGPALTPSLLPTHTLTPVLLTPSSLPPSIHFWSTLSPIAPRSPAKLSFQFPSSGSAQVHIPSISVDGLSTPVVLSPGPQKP
In short: as §1

[3] = biological target: T3, GABPA (Homo sapiens, UniProt Q06546 1-454); conditions: protein: recombinant; tags: N-terminal GST; dsDNA, one strand shown
T3 sequence: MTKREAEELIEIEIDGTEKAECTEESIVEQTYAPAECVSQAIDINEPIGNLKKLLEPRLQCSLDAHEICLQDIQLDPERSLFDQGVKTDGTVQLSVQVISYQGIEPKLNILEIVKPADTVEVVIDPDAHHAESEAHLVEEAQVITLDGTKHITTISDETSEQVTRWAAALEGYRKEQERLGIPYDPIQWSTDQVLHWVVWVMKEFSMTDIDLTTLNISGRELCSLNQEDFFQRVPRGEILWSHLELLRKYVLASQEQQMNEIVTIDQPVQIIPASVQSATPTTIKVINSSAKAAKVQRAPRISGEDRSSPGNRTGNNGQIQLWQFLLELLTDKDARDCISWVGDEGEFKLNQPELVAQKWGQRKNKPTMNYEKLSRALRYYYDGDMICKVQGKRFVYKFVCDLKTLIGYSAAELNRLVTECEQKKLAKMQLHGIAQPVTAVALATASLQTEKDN
In short: as §1

[4] = biological target: T4, ERG (Homo sapiens, UniProt P11308 1-479); conditions: protein: recombinant; tags: N-terminal GST; dsDNA, one strand shown
T4 sequence: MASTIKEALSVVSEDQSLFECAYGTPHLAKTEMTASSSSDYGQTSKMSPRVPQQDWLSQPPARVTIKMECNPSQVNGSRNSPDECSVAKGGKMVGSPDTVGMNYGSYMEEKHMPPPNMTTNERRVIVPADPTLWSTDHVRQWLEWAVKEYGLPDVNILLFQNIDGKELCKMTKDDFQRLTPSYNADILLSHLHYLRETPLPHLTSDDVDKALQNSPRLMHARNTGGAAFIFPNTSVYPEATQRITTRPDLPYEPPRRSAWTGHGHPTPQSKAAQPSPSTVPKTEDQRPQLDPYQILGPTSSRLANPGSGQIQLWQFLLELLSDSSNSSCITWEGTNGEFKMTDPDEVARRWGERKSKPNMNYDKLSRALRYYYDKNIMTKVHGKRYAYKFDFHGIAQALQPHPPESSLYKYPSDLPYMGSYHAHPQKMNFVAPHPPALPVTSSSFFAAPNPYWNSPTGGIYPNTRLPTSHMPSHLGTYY
In short: as §1

[5] = biological target: ELF1 (Homo sapiens, UniProt P32519 1-619); conditions: protein: recombinant; tags: N-terminal GST; dsDNA, one strand shown
In short: as §1

[6] = biological target: T5, EHF (Homo sapiens, UniProt Q9NZC4 1-300); conditions: protein: recombinant; tags: N-terminal GST; dsDNA, one strand shown
T5 sequence: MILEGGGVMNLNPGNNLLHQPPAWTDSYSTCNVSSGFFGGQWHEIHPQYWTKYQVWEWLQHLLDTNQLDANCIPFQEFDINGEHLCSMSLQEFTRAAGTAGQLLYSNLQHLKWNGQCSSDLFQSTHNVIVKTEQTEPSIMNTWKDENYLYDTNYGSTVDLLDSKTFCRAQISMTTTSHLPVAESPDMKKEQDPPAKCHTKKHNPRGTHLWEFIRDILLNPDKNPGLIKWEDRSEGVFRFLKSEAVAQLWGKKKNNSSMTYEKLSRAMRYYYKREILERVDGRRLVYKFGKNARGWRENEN
In short: as §1

[7] = biological target: SPI1 (Homo sapiens, UniProt P17947 1-270); conditions: protein: recombinant; tags: N-terminal GST; dsDNA, one strand shown
In short: as §1

[8] = biological target: SPIB (Homo sapiens, UniProt Q01892 1-262); conditions: protein: recombinant; tags: N-terminal GST; dsDNA, one strand shown
In short: as §1

[9] = biological target: T6, ELK3 (Homo sapiens, UniProt P41970 1-407); conditions: protein: recombinant; tags: N-terminal GST; dsDNA, one strand shown
T6 sequence: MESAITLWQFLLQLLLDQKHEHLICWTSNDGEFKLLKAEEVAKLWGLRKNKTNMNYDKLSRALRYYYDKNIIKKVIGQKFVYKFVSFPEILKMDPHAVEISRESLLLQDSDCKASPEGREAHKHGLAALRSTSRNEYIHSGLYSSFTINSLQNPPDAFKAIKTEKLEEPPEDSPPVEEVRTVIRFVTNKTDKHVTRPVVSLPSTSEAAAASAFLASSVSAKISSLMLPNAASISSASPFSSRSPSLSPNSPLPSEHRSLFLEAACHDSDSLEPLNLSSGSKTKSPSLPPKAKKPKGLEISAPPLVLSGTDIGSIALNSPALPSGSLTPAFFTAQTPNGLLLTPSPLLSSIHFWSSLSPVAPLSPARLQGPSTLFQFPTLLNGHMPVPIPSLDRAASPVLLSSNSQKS
In short: as §1

[10] = biological target: T7, FEV (Homo sapiens, UniProt Q99581 1-238); conditions: protein: recombinant; tags: N-terminal GST; dsDNA, one strand shown
T7 sequence: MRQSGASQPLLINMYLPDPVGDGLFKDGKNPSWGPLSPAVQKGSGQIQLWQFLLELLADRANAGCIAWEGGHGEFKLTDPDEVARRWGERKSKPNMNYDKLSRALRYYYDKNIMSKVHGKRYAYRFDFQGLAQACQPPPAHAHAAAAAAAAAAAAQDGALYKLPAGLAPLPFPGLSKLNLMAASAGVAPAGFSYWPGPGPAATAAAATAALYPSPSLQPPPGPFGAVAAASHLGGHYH
In short: as §1

[11] = biological target: ETV5 (Homo sapiens, UniProt P41161 1-510); conditions: protein: recombinant; tags: N-terminal GST; dsDNA, one strand shown
In short: as §1

[12] = biological target: HSF1 (Homo sapiens, UniProt Q00613 1-529); conditions: protein: recombinant; tags: N-terminal GST; chain copies: 3; dsDNA, one strand shown
In short: as §1

[13] = biological target: T8, SPIC (Homo sapiens, UniProt Q8N5J4 1-248); conditions: protein: recombinant; tags: N-terminal GST; dsDNA, one strand shown
T8 sequence: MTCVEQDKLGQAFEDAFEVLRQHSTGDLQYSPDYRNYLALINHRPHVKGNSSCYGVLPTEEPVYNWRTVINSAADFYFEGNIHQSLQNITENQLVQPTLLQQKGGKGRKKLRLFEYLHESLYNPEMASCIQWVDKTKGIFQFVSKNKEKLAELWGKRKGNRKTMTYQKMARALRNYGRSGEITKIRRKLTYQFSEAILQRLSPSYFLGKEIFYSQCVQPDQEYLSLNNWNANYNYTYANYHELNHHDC
In short: as §1

[14] = biological target: ELF4 (Homo sapiens, UniProt Q99607 1-663); conditions: protein: recombinant; tags: N-terminal GST; dsDNA, one strand shown
In short: as §1

[15] = biological target: T9, ELK4 (Homo sapiens, UniProt P28324-2 1-405); conditions: protein: recombinant; tags: N-terminal GST; dsDNA, one strand shown
T9 sequence: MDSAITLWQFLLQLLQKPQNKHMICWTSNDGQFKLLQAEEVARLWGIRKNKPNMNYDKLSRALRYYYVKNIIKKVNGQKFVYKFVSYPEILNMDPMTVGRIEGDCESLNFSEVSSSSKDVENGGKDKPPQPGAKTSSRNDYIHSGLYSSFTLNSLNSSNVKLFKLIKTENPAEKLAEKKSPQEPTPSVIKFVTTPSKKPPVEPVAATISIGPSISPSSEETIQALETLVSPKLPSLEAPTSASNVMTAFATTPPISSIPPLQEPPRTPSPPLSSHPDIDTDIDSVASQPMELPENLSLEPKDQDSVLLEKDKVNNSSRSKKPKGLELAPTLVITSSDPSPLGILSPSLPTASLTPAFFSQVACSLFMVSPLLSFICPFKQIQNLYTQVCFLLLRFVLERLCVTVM
In short: as §1

[16] = biological target: T10, ETV2 (Homo sapiens, UniProt O00321 1-342); conditions: protein: recombinant; tags: N-terminal GST; dsDNA, one strand shown
T10 sequence: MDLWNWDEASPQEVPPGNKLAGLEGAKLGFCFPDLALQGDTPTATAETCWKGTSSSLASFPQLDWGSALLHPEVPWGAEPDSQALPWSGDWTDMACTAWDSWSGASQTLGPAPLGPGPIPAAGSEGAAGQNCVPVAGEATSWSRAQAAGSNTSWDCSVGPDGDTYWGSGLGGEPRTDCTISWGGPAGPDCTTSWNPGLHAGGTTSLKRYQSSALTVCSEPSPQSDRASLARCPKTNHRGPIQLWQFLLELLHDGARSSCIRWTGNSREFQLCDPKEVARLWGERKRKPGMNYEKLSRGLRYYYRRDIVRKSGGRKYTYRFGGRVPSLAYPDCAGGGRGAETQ
In short: as §1

[17] = biological target: T11, ELF3 (Homo sapiens, UniProt P78545 1-371); conditions: protein: recombinant; tags: N-terminal GST; dsDNA, one strand shown
T11 sequence: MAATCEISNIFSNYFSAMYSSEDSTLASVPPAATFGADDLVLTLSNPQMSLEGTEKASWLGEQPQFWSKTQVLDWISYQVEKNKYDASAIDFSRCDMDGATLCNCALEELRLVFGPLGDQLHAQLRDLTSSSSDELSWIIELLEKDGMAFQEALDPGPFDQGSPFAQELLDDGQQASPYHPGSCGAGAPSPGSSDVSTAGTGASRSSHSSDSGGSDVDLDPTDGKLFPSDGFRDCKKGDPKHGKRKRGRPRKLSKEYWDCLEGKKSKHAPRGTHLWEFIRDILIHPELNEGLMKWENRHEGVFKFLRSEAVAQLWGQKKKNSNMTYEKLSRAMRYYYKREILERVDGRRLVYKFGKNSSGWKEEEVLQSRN
In short: as §1

[18] = biological target: CRX (Homo sapiens, UniProt O43186 1-299); conditions: protein: recombinant; tags: N-terminal GST; dsDNA, one strand shown
In short: as §1

[19] = biological target: ETV1 (Homo sapiens, UniProt P50549 1-477); conditions: protein: recombinant; tags: N-terminal GST; dsDNA, one strand shown
In short: as §1

Chain of HSF1 (Q00613 whole entry): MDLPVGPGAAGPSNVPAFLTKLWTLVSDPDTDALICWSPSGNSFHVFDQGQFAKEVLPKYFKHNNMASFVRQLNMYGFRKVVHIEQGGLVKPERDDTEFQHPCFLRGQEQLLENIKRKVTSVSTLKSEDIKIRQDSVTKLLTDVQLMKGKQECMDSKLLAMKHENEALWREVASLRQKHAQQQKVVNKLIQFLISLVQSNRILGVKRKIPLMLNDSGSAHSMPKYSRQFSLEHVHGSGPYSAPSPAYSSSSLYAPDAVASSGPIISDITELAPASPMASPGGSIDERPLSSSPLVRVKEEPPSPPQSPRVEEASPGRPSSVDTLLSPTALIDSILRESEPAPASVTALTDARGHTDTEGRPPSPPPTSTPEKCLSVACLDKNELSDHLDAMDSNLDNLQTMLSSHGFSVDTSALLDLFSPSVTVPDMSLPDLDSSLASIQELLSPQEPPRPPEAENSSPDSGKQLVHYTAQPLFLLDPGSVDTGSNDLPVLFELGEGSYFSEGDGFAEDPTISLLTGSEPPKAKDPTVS
Chain of CRX (O43186 whole entry): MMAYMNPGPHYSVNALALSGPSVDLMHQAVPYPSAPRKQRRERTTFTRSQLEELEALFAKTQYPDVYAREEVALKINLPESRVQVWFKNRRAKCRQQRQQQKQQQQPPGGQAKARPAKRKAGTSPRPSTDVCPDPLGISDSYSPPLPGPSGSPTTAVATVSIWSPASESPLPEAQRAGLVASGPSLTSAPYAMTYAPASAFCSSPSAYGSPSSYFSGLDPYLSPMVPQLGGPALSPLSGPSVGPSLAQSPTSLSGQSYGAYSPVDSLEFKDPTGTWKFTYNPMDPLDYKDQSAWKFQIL
Chain of ETV1 (P50549 whole entry): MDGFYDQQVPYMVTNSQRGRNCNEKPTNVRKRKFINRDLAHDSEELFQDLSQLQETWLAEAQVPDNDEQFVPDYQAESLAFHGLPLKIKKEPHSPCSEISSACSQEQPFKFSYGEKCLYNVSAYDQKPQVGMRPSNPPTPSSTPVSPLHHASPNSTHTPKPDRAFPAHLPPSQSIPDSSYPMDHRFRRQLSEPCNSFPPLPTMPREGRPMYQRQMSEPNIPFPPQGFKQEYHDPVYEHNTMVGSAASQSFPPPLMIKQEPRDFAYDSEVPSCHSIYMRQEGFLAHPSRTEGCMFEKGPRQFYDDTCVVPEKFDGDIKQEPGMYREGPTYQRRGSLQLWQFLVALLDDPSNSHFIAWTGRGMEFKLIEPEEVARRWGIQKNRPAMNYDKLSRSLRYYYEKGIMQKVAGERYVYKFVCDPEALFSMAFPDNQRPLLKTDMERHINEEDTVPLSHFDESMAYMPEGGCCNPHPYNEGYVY
Chain of SPIB (Q01892 whole entry): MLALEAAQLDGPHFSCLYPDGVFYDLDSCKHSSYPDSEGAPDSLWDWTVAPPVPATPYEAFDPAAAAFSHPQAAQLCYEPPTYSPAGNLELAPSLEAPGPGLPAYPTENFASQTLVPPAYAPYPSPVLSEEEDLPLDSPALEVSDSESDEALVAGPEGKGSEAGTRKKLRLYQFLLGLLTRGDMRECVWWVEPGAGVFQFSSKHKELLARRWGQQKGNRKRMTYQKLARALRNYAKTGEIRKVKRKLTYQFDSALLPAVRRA
Chain of ELF4 (Q99607 whole entry): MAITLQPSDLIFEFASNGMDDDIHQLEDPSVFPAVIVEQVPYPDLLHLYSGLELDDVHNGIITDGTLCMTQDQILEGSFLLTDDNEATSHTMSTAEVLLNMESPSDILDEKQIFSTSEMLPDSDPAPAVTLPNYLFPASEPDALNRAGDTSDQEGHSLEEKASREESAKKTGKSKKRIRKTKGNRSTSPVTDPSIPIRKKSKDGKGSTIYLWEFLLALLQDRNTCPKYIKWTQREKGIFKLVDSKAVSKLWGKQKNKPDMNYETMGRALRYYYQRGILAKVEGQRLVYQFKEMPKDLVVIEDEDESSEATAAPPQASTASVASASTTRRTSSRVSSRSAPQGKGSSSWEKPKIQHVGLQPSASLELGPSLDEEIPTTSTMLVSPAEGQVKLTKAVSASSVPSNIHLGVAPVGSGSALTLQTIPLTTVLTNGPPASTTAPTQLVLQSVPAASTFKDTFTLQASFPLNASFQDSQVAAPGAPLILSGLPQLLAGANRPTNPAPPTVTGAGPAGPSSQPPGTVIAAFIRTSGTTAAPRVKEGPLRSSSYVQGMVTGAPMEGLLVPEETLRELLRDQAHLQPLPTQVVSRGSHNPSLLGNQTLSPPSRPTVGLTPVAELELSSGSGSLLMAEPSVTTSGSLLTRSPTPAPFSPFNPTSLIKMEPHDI
Chain of ETV5 (P41161 whole entry): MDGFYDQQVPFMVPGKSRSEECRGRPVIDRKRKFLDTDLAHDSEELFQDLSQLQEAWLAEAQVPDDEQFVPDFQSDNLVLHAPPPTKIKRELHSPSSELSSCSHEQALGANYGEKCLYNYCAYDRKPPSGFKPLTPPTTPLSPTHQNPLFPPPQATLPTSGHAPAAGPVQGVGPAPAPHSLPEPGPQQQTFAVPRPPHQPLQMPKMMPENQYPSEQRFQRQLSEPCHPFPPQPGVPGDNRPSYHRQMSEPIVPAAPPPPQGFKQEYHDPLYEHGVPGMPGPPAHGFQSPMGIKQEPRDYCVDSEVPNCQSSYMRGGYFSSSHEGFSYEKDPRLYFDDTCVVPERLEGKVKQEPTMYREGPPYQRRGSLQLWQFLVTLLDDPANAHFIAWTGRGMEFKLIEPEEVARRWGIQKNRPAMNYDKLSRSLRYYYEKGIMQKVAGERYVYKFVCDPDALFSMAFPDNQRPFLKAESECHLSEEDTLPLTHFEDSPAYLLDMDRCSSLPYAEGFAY
Chain of ELF1 (P32519 whole entry): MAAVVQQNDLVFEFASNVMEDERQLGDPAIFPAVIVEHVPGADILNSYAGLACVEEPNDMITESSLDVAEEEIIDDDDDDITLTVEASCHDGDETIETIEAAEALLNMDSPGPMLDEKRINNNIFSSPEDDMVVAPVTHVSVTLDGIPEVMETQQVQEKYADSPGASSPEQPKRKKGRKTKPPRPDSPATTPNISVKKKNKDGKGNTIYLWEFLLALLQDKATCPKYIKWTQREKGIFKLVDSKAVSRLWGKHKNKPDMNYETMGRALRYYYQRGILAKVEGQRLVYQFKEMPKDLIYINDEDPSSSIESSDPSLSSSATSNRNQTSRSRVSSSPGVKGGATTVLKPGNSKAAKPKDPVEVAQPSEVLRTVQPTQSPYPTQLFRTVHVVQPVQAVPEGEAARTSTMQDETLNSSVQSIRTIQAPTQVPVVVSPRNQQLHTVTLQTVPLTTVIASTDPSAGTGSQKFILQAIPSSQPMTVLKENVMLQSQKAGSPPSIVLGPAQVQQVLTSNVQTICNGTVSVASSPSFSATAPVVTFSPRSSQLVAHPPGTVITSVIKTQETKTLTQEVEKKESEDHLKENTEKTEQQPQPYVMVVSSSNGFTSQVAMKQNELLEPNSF

Question: With CTCCCG as the sequence, how does the binding signal [1] read?
Answer: 1.61 fold enrichment (6-mer frequency, TF over GST control)

Question: And the binding signal [2]?
Answer: 1.56 fold enrichment (6-mer frequency, TF over GST control)

Question: What about the binding signal [3] of the same sequence?
Answer: 1.62 fold enrichment (6-mer frequency, TF over GST control)

Question: And the binding signal [4]?
Answer: 1.54 fold enrichment (6-mer frequency, TF over GST control)

Question: What about the binding signal [5] of the same sequence?
Answer: 1.57 fold enrichment (6-mer frequency, TF over GST control)

Question: And the binding signal [6]?
Answer: 1.75 fold enrichment (6-mer frequency, TF over GST control)

Question: And the binding signal [7]?
Answer: 1.45 fold enrichment (6-mer frequency, TF over GST control)

Question: What about the binding signal [8] of the same sequence?
Answer: 1.62 fold enrichment (6-mer frequency, TF over GST control)

Question: What about the binding signal [9] of the same sequence?
Answer: 1.58 fold enrichment (6-mer frequency, TF over GST control)

Question: And the binding signal [10]?
Answer: 1.61 fold enrichment (6-mer frequency, TF over GST control)

Question: What about the binding signal [11] of the same sequence?
Answer: 1.59 fold enrichment (6-mer frequency, TF over GST control)

Question: And the binding signal [12]?
Answer: 1.5 fold enrichment (6-mer frequency, TF over GST control)

Question: What about the binding signal [13] of the same sequence?
Answer: 1.77 fold enrichment (6-mer frequency, TF over GST control)

Question: What about the binding signal [14] of the same sequence?
Answer: 1.68 fold enrichment (6-mer frequency, TF over GST control)

Question: And the binding signal [15]?
Answer: 1.46 fold enrichment (6-mer frequency, TF over GST control)

Question: What about the binding signal [16] of the same sequence?
Answer: 1.25 fold enrichment (6-mer frequency, TF over GST control)

Question: And the binding signal [17]?
Answer: 1.69 fold enrichment (6-mer frequency, TF over GST control)

Question: And the binding signal [18]?
Answer: 1.27 fold enrichment (6-mer frequency, TF over GST control)

Question: What about the binding signal [19] of the same sequence?
Answer: 1.5 fold enrichment (6-mer frequency, TF over GST control)
